High-throughput results from PubChem BioAssay.
An excerpt weighted towards active compounds, which were near 2.2% of everything screened.
Nrf2 inh = Nrf2 pathway inhibition | A549 ARE-Fluc reporter, luciferase luminescence, 18-24 h | Potency, µM (top dose mostly 46 µM), without a hit: at the highest dose activity change, negative = inhibition, actives largely listed as inhibitors | 360,000 compounds, 2.1% hits | AID 504444; also: % is scaled to controls: 0 for no effect and ±100 for the full control effect; nearly all actives have a fitted effect of over 60% in size
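Concentration-response testing used A549 ARE_Fluc cells at 5000 cells/well. Following an 18-24 h compound incubation, viability was read by fluorescence (Ex 405/Em 525) and luciferase output by luminescence.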
Nrf2 activator = Nrf2 pathway activation; AREc32 ARE-luciferase reporter (MCF7-derived line), luminescence, 24 h; Potency, µM (doses to about 46.1 µM), inactives show at the highest dose activation, hits mostly activators; 410,000 compounds, 0.31% hits; AID 624171; also: % of control where 0% means no effect; nearly all actives have a fitted effect of over 65% in size
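Reporter line AREc32 (ARE-Fluc), seeded overnight in OPTI-MEM with 5% FBS; compound pin-transferred, 24 hr at 37 deg C, 5% CO2; luminescent read-out.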
Pin1 inh = blocks the human prolyl isomerase Pin1; Potency, µM (titrated, usually from 115 µM), for inactives: top-dose activity, negative = inhibition, usual class: inhibitors; 390,000 compounds, 0.009% hits; AID 504891; Q13526; Pin1 FP peptide displacement, HiFluor488, 10 min; active = well fitted inhibition curve with a large enough effect in the polarisation, with a control signal flat, not every such curve was filed as active; inconclusive = small, poorly fitted or top-dose-only effect, or effect the other way, or a change in a side signal; inactive = no such curve, though single readings can be large or run the other way; the % refers to the polarisation; also: % is scaled to controls: 0 for no effect and ±100 for the full control effect
Target sequence (Q13526 whole entry, looked up): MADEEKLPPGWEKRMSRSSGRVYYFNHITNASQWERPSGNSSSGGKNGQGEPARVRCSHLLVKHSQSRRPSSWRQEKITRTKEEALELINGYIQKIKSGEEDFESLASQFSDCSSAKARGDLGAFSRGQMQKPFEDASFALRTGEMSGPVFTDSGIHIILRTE
A549 viability = A549 cytotoxicity, counter-screen for Nrf2 inhibitors. Potency, µM (top dose mostly 46 µM), for inactives: top-dose activity change, negative = cytotoxicity, usual class: inhibitors. 390,000 compounds, 0.16% hits. AID 504648. A549 ARE-Fluc cells, CellTiter-Fluor viability, 18-24 h; also: % is scaled to controls: 0 for no effect and ±100 for the full control effect
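A549 ARE-Fluc cells in 5% FBS OPTI-MEM, 5000 cells/well, rested 2 h then exposed to compounds in concentration-response for 18-24 h at 37 °C. Viability by CellTiter-Fluor fluorescence (Ex 405/Em 525) after 30 min; luciferase luminescence (BugLite, 15 min, RT) read afterwards.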
* hit, by the source's call; ? = inconclusive; . = not tested or not shown; [ ] = remark or other dose. Unless noted, calls follow the shape of the dose curve; as a rule, active = well fitted curve in the direction sought with a large enough effect; inconclusive = small, poorly fitted or top-dose-only effect, or another doubt; inactive = no such curve, though single readings can be large; an effect the other way counts as inactive or inconclusive. Potency is read from the fitted curve at half-maximal effect.

SMILES	Nrf2 inh	Nrf2 activator	Pin1 inh	A549 viability
CCSc1nnc(NC(=O)CSc2nc3c(c(=O)n2C)SC(C)C3)s1 (stereo not given)	?	0%	7%	-9%
Cc1ccc(-c2n[nH]c(=O)c3ccccc23)cc1N	?	2%	-10%	-10%
c1cncc(CNc2ncnc3ccc(-c4ccc5c(c4)OCO5)cc23)c1	9%	3%	9%	8%
O=C1c2ccccc2-c2onc3ccc(Oc4ccccc4)c1c23	?	7.1µM*	?	?
COc1ccc(-c2cc3ccccc3oc2=O)cc1NC(=O)c1ccc(Br)o1	?	3%	?	-15%
CC(=O)N1CCc2c(sc3c2c(=O)n(CCc2ccccc2)c(=O)n3Cc2ccccc2C)C1	18µM*	0%	43%	-29%
CCN(CC)C(=O)c1sc2c(c1C)c(=O)n(CCc1ccccc1)c(=O)n2Cc1ccc(C)cc1	.	3%	8%	-14%
COc1c(N2CCN(C(=S)NCc3ccccc3)C(C)C2)c(F)cc2c(=O)c(C(=O)O)cn(C3CC3)c12 (stereo not given)	23µM*	0%	?	?
COc1ccc([N+](=O)[O-])cc1NC(=O)C(C)Sc1ccc(C)cc1 (stereo not given)	18µM*	0%	7%	-2%
O=C(C1CCCCC1)N1CCN=C1SCc1cccc([N+](=O)[O-])c1	21µM*	4%	0%	-2%
O=C(CC(c1cccs1)N1Cc2ccccc2C1=O)Nc1ccc(Cl)cc1 (stereo not given)	10%	-1%	0%	12%
Cc1ccnc(N(C(=O)c2cccs2)C(=O)c2cccs2)c1	5%	10µM*	8%	0%
NC1=C(Cl)C(=O)c2ccc(S(N)(=O)=O)cc2C1=O	3.3µM*	-4%	-7%	5.8µM*
O=C(C1=C[C@@H](c2csc3ccccc23)C[C@@H](OCc2ccc(CO)cc2)O1)N1CCN(Cc2ccc3c(c2)OCO3)CC1	?	8%	49%	-13%
C=CC[n+]1c(-c2ccc(Cl)cc2Cl)csc1Nc1ccc(NC(C)=O)cc1	12µM*	-2%	?	-15%
COC(=O)CSc1nnc(-c2sc3ccccc3c2Cl)o1	16µM*	-2%	?	-16%
Cc1ccc(S(=O)(=O)N(C)c2ccc(C(=O)Nc3ccc(C)cn3)cc2)cc1	12µM*	2%	?	-23%
CCc1ccc(-n2nc(C)c3c(C(=O)N4CCN(c5cccc(Cl)c5)CC4)cc(C)nc32)cc1	?	1%	3%	2%
CN(Cc1ccccc1)C(=O)c1ccc2c(c1)N(Cc1ccc(Cl)cc1)C(=O)c1ccccc1S2=O (stereo not given)	21µM*	0%	-2%	-29%
O=[N+]([O-])c1cc(-n2cnnn2)ccc1N1CCC(Cc2ccccc2)CC1	10µM*	0%	?	?
Cc1cc(S(=O)(=O)NC2CCCCC2)ccc1-n1cnnn1	12µM*	-1%	5%	-6%
CCN(CC)C(=O)C1CCCN(c2ncnc3c2cnn3-c2ccc(Cl)cc2)C1 (stereo not given)	21µM*	-4%	3%	-1%
Cc1cc(C)cc(N=Cc2ccc([N+](=O)[O-])s2)c1	-5%	?	?	1%
Cc1ccc2occ(C(=O)c3ccco3)c(=O)c2c1	20%	13µM*	0%	-3%
Cn1nc(C(F)(F)F)c2cc(C(=O)Nc3ccc(C(F)(F)F)cc3)sc21	23µM*	0%	6%	?
SMILES	Nrf2 inh	Nrf2 activator	Pin1 inh	A549 viability
COc1ccc(OC)c(-c2csc(NC(=O)Cc3ccccc3)n2)c1	18µM*	3%	1%	-17%
COc1cccc(-c2nnc3n2N=C(c2c(OC)cccc2OC)CS3)c1OC	-6%	.	-5%	-1%
CN(C)/N=C/C=C1\CCC/C(=C\c2ccc(F)c(F)c2)C1=O	?	18µM*	?	-28%
COc1ccc(Cl)cc1S(=O)(=O)NCCCn1ccnc1	-18%	0%	-13%	-8%
COc1ccc(CNC(=O)CCc2nc3cccnc3n2Cc2ccccc2)cc1	5%	0%	7%	6%
O=C(NCCC1CCCCN1S(=O)(=O)c1ccc(F)cc1)C(=O)NCc1ccncc1 (stereo not given)	12µM*	-2%	-1%	5%
COc1ccccc1CNS(=O)(=O)c1cc(CN2C(=O)c3cccnc3C2=O)ccc1OC	2%	0%	-2%	-3%
Cc1ccc(C(=O)c2cc([N+](=O)[O-])ccc2N2CC(C)OC(C)C2)cc1 (stereo not given)	2%	0%	-4%	-30%
OCc1nc2ccccc2n1Cc1ccc(Cl)cc1	-20%	2%	-14%	4%
CC1Cc2ccccc2N1C(=O)CSc1nnc(-c2ccc(S(=O)(=O)N3CCCC3)cc2)o1 (stereo not given)	-1%	0%	-1%	-7%
COc1ccc(C2CC(c3ccccc3)Oc3cc4c(cc32)OCO4)cc1 (stereo not given)	?	.	22%	6%
COc1ccc(NS(=O)(=O)c2ccc3c(c2)OCCO3)cc1OC	21µM*	0%	2%	-12%
COc1ccccc1CNC(=S)NC1CCCCC1	15µM*	3%	?	?
O=C(C1CCC(Cn2c(=S)[nH]c3ccccc3c2=O)CC1)N1CCN(c2ccccn2)CC1 (stereo not given)	18µM*	0%	1%	?
COC(=O)c1cc2oc3ccccc3c2n1Cc1nc(-c2ccccc2Cl)oc1C	8%	0%	1%	5%
Cc1nc(N2CCN(S(=O)(=O)c3ccc(F)cc3)CC2)c2c(-c3cccs3)csc2n1	16µM*	0%	48%	5%
CCc1cc(C(=O)N2CCCC(N3CCN(c4cccc(C(F)(F)F)c4)CC3)C2)n(C)n1 (stereo not given)	8.2µM*	0%	-11%	-17%
Cc1ccc2cccc(NC(=O)C(C)Oc3ccc(Cl)cc3Cl)c2n1 (stereo not given)	-9%	5%	-3%	15%
CCOC(=O)Cc1csc(NC(=O)/C=C/c2ccccc2Cl)n1	?	?	-3%	-13%
Cc1ccc(C)c(Nc2nc3nonc3nc2Nc2cccc(C)c2C)c1	5.8µM*	1%	8%	?
COc1ccc(Cl)cc1NC(=O)c1cc(C)no1	7%	8.9µM*	0%	5%
CCCOc1ccc(C(=O)NNC(=S)NC(=O)CC)cc1	4.6µM*	0%	-2%	?
COCCCN(Cc1ccco1)C(=O)c1cc2c(s1)-c1ccccc1OC2	9.2µM*	1%	1%	-10%
CCc1ccc(NC(=O)CN(c2ccc(C)cc2)S(=O)(=O)c2cccs2)cc1	2%	-1%	33%	6%
CC12C=CC(=O)C=C1CCC1C3CCC(O)(C(=O)CO)C3(C)CC3OC312 (stereo not given)	-12%	0%	-4%	-3%
CCOc1ccc(S(=O)(=O)N2CCCC(C(=O)N3CCN(c4ccccc4)CC3)C2)cc1 (stereo not given)	23µM*	0%	2%	-18%
COc1cccc(NC(=O)CSC2=Nc3ccccc3N=C(c3ccc(F)cc3)C2)c1	.	23%	7%	-1%
COc1ccc(S(=O)(=O)c2cn(CC(=O)Nc3cc(C)ccc3C)c3ccccc3c2=O)cc1	11%	-1%	-8%	9%
